According to PubChem BioAssay (EPA / NIEHS):
Activity calls are given as the source filed them. Rule for the calls: active = hit-call score of the fitted dose curve at least 0.9, where 1 is the maximum; inactive = score below 0.9.

How the values were obtained:
[1] = ATG_GLI_CIS: Attagene CIS-FACTORIAL HepG2 Assay for human Zinc Finger Protein GLI1 (AID 2282945); conditions: HepG2, Attagene cis-factorial reporter mRNA, GLI element; actives raise or lower the signal
Method in brief: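 Bidirectional curve fits relative to DMSO, using reporter mRNA levels from RT-PCR plus capillary electrophoresis. Cells were HepG2 transiently carrying cis-regulated reporter constructs, harvested 24 h after dosing.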

[2] = molecular target: Bile acid receptor (Homo sapiens) (UniProt Q96RI1); test: ATG_IR1_CIS: Attagene CIS-FACTORIAL HepG2 Assay for human Nuclear Receptor Subfamily 1 Group H Member 4 (NR1H4), IR1 submotif (AID 2282946); conditions: IR1 reporter transcription, actives raise or lower the signal
Method in brief: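 HepG2 cells transiently transfected with multiplexed cis-element reporter units read endogenous transcription factor activity. After 24 h compound exposure, reporter mRNA was quantified by RT-PCR, fluorescent labelling, HpaI digestion and capillary electrophoresis; bidirectional fitting versus DMSO baseline.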

[3] = ATG_ISRE_CIS: Attagene CIS-FACTORIAL HepG2 Assay for human Interferon Regulatory Factor 1 (IRF1) binding to an Interferon-Stimulated Response Element (ISRE) (AID 2282948); conditions: HepG2 ISRE cis-reporter (Attagene), mRNA transcription readout; actives raise or lower the signal
Method in brief: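 Signal reflects induction or loss of ISRE-linked reporter mRNA in transiently transfected HepG2 cells after a 24 h treatment, detected by fluorescent RT-PCR fragments on capillary electrophoresis and normalised to DMSO.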

[4] = ATG_M_32_CIS: Attagene CIS-FACTORIAL HepG2 Assay for M32 Transcription Factor (Internal Marker) (AID 2282949); conditions: HepG2 Attagene cis-factorial M32 reporter, mRNA; actives raise or lower the signal;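 note: background control marker of the multiplexed CIS panel rather than a real target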
Method in brief: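 HepG2 transfectants (cis-regulated reporter transcription units) dosed 24 h. Reporter mRNA by RT-PCR plus CE, analysed as gain or loss relative to DMSO.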

[5] = ATG_M_06_CIS: Attagene CIS-FACTORIAL HepG2 Assay for M06 Transcription Factor (Internal Marker) (AID 2282950); conditions: HepG2 Attagene CIS-FACTORIAL M06 internal marker reporter; actives raise or lower the signal
Method in brief: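 Terse: HepG2, transient MRTU transfection (FuGene 6), 24 h dosing; total RNA, oligo(dT) RT, PCR, FAM label, HpaI cut, capillary electrophoresis; bidirectional fit vs DMSO baseline; background-control endpoint.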

[6] = molecular target: Hypoxia-inducible factor 1-alpha (Homo sapiens) (UniProt Q16665); test: ATG_HIF1a_CIS: Attagene CIS-FACTORIAL HepG2 Assay for human Hypoxia Inducible Factor 1 (HIF1A) (AID 2282951); conditions: HepG2 Attagene cis-factorial HIF1a reporter transcription; actives raise or lower the signal
Method in brief: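 Dosed 24 h, transfected HepG2 cells yielded total RNA whose reporter transcripts were RT-PCR-amplified and sized by capillary electrophoresis using fluorescent labelling; DMSO defined baseline, with gain and loss of signal both fitted.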

[7] = molecular target: Hepatocyte nuclear factor 6 (Homo sapiens) (UniProt Q9UBC0); test: ATG_HNF6_CIS: Attagene CIS-FACTORIAL HepG2 Assay for human Hepatocyte Nuclear Factor 6 (HNF6) (AID 2282952); conditions: HepG2 Attagene cis-factorial HNF6 reporter transcription; actives raise or lower the signal
Method in brief: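 Endogenous transcription factor activity in human HepG2 liver cells was captured through cis-regulated reporter constructs. After 24 h treatment, reporter mRNA was measured by RT-PCR with capillary electrophoresis, and activity was fitted in both directions relative to DMSO.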

[8] = molecular target: Heat shock factor protein 1 (Homo sapiens) (UniProt Q00613); test: ATG_HSE_CIS: Attagene CIS-FACTORIAL HepG2 Assay for human Heat Shock Transcription Factor 1 (HSE) (AID 2282953); conditions: HepG2 HSE cis-reporter, Attagene RNA transcription; actives raise or lower the signal
Method in brief: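 Read-out: fluorescence of reporter-specific RT-PCR fragments separated by capillary electrophoresis. HepG2 carrying transfected cis-element reporter units; 24 h dosing; activity fitted in both directions relative to DMSO baseline.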

[9] = ATG_MRE_CIS: Attagene CIS-FACTORIAL HepG2 Assay for human Metal Responsive Element (MRE) (AID 2282954); conditions: HepG2 MRE cis-reporter transcription, Attagene multiplex; actives raise or lower the signal
Method in brief: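 Endogenous MRE-dependent transcription read as reporter mRNA in transiently transfected human HepG2 cells at 24 h. RNA reverse-transcribed, PCR-amplified, labelled and resolved by capillary electrophoresis; gain or loss relative to DMSO.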

[10] = ATG_GRE_CIS: Attagene CIS-FACTORIAL HepG2 Assay for human Glucocorticoid Response Elements (GRE) (AID 2282947); conditions: HepG2 GRE cis-reporter, Attagene multiplex mRNA; actives raise or lower the signal
Method in brief: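 Reporter transcripts read by RT-PCR with capillary electrophoresis fluorescence after a 24 h chemical exposure of HepG2 cells transiently transfected with multiple cis-element reporter units. Gain or loss fitted against DMSO.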

Measured: AC50

Sequence of Hypoxia-inducible factor 1-alpha (Homo sapiens) (Q16665 whole entry, looked up): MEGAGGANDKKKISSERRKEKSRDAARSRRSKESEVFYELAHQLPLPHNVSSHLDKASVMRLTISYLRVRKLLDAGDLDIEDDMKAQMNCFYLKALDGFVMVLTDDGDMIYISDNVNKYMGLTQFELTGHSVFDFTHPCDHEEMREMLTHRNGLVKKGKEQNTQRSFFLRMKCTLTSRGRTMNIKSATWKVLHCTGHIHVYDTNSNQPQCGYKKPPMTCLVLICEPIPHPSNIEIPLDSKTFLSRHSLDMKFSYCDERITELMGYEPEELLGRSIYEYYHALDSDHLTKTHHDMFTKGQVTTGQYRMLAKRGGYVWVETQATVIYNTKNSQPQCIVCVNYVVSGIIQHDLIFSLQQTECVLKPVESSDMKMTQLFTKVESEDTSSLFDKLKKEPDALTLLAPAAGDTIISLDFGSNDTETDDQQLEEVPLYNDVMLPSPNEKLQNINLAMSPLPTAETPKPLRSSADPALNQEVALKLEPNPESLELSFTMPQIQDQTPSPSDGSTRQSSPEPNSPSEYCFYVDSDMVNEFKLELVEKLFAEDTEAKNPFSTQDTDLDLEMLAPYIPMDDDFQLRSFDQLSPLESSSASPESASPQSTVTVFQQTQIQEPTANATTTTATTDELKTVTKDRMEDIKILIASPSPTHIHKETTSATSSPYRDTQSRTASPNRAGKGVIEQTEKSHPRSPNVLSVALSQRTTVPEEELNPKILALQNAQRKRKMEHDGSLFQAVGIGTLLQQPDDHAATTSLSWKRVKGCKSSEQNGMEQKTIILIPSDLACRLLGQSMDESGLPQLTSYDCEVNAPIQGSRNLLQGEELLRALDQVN
Sequence of Hepatocyte nuclear factor 6 (Homo sapiens) (Q9UBC0 whole entry, looked up): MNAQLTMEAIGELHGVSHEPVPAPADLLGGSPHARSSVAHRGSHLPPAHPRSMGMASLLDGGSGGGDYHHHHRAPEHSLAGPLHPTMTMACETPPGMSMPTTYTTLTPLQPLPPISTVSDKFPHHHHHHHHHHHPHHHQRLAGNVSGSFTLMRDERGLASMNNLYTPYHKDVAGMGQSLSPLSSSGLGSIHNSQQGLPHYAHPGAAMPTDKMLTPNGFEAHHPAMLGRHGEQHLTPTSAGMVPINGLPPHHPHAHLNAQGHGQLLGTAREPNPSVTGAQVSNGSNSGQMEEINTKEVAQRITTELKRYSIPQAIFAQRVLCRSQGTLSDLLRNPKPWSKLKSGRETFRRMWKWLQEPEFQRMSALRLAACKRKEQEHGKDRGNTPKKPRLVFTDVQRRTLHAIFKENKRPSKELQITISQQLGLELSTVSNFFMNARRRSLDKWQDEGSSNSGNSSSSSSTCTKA
Sequence of Heat shock factor protein 1 (Homo sapiens) (Q00613 whole entry, looked up, the tested form may be a part): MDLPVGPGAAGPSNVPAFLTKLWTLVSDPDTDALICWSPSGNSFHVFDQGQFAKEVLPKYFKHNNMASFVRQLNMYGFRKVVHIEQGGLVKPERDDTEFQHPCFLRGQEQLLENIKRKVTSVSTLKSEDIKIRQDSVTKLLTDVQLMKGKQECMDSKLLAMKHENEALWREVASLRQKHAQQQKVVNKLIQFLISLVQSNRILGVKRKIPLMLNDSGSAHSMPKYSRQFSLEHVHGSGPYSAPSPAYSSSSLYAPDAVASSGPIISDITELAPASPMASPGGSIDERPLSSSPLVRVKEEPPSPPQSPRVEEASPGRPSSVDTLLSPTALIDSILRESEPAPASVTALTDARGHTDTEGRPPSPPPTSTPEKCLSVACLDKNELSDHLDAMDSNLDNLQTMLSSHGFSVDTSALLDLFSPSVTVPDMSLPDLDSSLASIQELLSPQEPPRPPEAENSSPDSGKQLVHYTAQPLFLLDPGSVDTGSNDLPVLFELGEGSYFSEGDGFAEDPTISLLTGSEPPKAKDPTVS
Sequence of Bile acid receptor (Homo sapiens) (Q96RI1 whole entry, looked up): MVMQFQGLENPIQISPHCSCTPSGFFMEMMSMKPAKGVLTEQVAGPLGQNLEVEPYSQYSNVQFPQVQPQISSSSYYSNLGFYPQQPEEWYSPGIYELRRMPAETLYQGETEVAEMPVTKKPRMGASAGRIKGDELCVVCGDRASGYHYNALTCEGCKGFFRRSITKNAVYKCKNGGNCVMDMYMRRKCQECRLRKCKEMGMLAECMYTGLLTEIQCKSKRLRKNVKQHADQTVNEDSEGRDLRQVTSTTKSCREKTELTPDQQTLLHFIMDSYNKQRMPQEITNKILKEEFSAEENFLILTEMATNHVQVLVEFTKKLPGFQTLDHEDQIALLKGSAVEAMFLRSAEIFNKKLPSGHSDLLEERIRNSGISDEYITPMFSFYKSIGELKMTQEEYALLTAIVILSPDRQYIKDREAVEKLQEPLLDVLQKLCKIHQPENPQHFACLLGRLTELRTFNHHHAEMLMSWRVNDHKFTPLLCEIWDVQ

Oc1c(Cl)cc(Cl)c(Cl)c1Cl
active: [7] 51.7 µM | [9] 70.8 µM
not listed: [10]
inactive: all other assays above

Nc1ccc(Cl)c(N)c1
not listed: [10]
inactive: all other assays above

CC(C)(CO)COC(=O)C(C)(C)CO
not listed: [7]
inactive: all other assays above

CC=CC(=O)OCC(C)C
not listed: [10]
inactive: all other assays above

Cn1ccnc1
not listed: [6] | [7]
inactive: all other assays above

CCCCC/C=C\C/C=C\CCCCCCCC(=O)O
active: [2] 76.3 µM | [6] 26.6 µM | [8] 150 µM | [9] 149 µM
not listed: [10]
inactive: all other assays above

N=C1C=CC(=C(c2ccc(N)cc2)c2ccc(N)cc2)C=C1
active: [10] 23.9 µM | [3] 33.4 µM | [8] 42.5 µM | [9] 48.2 µM
not listed: [6]
inactive: all other assays above

NNS(=O)(=O)c1ccc(Oc2ccc(S(=O)(=O)NN)cc2)cc1
not listed: [10]
inactive: all other assays above

Oc1ccc(/C=C/c2cc(O)cc(O)c2)cc1
active: [3] 100 µM
not listed: [6] | [10]
inactive: all other assays above

C=CC(=O)OCCCCCCCC(C)C
active: [2] 91.4 µM | [6] 71.8 µM
not listed: [10]
inactive: all other assays above

O=C1CCCCC1C1CCCCC1 (centres undefined)
not listed: [2]
inactive: all other assays above

CCCC1CCCC(=O)O1 (centres undefined)
not listed: [2]
inactive: all other assays above

CC1=NN(c2ccc(S(=O)(=O)O)cc2)C(=O)C1N=Nc1ccccc1 (centres undefined)
not listed: [2]
inactive: all other assays above

CC(C)[N+](C)(CCOC(=O)C1c2ccccc2Oc2ccccc21)C(C)C
not listed: [6] | [10]
inactive: all other assays above

N#CC1(N)CCCCC1
not listed: [2]
inactive: all other assays above

CC(C)(CO)C(O)C(=O)NCCCO (centres undefined)
not listed: [6] | [10]
inactive: all other assays above

CCCCc1ccc(Cl)cc1
not listed: [10]
inactive: all other assays above
